Data: PubChem BioAssay AID1725 (National Center for Advancing Translational Sciences (NCATS), 2009)
The list shows a part of the results. Inconclusive results are not listed. Unmarked numbers belong to inactive results. Calls of active or inactive are those of the source. Calls follow the shape of the dose curve; as a rule, active = well fitted inhibition curve with a large enough effect; inconclusive = small, poorly fitted or top-dose-only effect, or effect the other way; inactive = no such curve, though single readings can be large or run the other way.

test: Confirmation Concentration-Response Assay for Inhibitors of the ERK Signaling Pathway using a Homogeneous Screening Assay; Stimulation with EGF; details: HEK293 EGF-stimulated ERK phosphorylation, AlphaScreen; series mostly up to 57.5 µM; activity change, negative = inhibition: at the top concentration
Description: qHTS Assay for Inhibitors of the ERK Signaling Pathway using a Homogeneous Screening Assay
NIH Chemical Genomics Center [NCGC]
NIH Molecular Libraries Screening Centers Network [MLSCN]
Assay Submitter (PI): Dr. Wei Zheng, NCGC/NIH
The Ras/extracellular-signal-regulated kinase (ERK) mitogen activated protein (MAP) kinase signaling pathway (ERK1/2 cascade) plays is a key role in transmitting signals from the cell surface to the nucleus (Nishida and Gotoh 1993; Chang and Karin, 2001). The cascade is initiated by the small G-protein Ras, which recruits Raf […], where activation occurs. Alternatively, this pathway can be activated by elevating intracellular cAMP.
Activation of the ERK pathway is essential in increased cell division and cell survival. Sustained and constitutive activation of the ERK pathway, however, has been linked to uncontrolled cell proliferation, increased cell survival, and tumor progression. Thus, the ERK has been as an attractive target for cancer chemotherapy in the past few years (Sebolt-Leopold and Herrera, 2004). Given its physiological and pathological importance, assessment of ERK phosphorylation has been broadly performed in both basic research and drug discovery. Most assays for the measurement of ERK phosphorylation use the antibody-based detection methods, such as western blot and ELISA. These assays require multiple reagent additions with cell wash steps and are not suitable for high-throughput screening.
The current cell-based ERK phosphorylation assay was performed using AlphaScreen platform. AlphaScreen is a two bead-based proximity-dependent chemical energy transfer luminescent assay platform. […]
HEK293 cells stably expressing type-1 vasopressin receptor (V1b) were maintained in DMEM medium (Invitrogen, Carlsbad, CA) at 37C under a humidified atmosphere containing 5% CO2 and 95% air. […] The ERK phosphorylation in cells was determined using an AlphaScreen assay kit provided by PerkinElmer. […] AC50 values were determined from concentration-response data modeled with the standard Hill equation. […]

Row | Compound | Potency | activity change, negative = inhibition [%]
1 | CN(C)c1ccc(Nc2c3c4c(cccc4n(C)c2=O)C(=O)c2ccccc2-3)cc1 | 11.2 µM (active) | –
2 | CCCNc1ncnc2sc(C)c(C)c12 | – | -8.99
3 | CN(C)c1cc2c(Nc3ccc4c(cnn4Cc4ccccc4)c3)ncnc2cn1 | 2.82 µM (active) | –
